Experimental data published in ChEMBL document CHEMBL1157539, “Thousands of chemical starting points for antimalarial lead identification” (Nature, 2010).

How the values were obtained:
Format in all cases: functional
Plasmodium falciparum [1] = assay: GSK_TCMDC: Inhibition of Plasmodium falciparum 3D7 in whole red blood cells, using parasite LDH activity as an index of growth. Test compounds present at 2uM
Plasmodium falciparum [2] = assay: GSK_TCMDC: Inhibition of Plasmodium falciparum Dd2 in whole red blood cells, using parasite LDH activity as an index of growth. Test compounds present at 2uM
HepG2 = assay: GSK_TCMDC: Percent inhibition of human HepG2 cell line. Test compounds present at 10uM.

| Structure (SMILES) | Inhibition (Plasmodium falciparum [1]) [%] | Inhibition (Plasmodium falciparum [2]) [%] | Inhibition (HepG2) [%] |
| --- | --- | --- | --- |
| COc1cc2c(cc1NC(=O)CN1CCN(C(=O)c3ccco3)CC1)oc1ccccc12 | 96 | 96 | 13 |
| CC(C)c1sc(N2CCN(C)CC2)nc1C(=O)Nc1ccc(F)cc1C(F)(F)F.O=C(O)C(F)(F)F | 100 | 99 | 3 |
| CCCCN(Cc1cc(Cl)c(OC)c(OC)c1)c1ccc(C(O)(C(F)(F)F)C(F)(F)F)cc1.O=C(O)C(F)(F)F | 98 | 73 | 3 |
| CC(=O)Nc1nc(C(=O)Nc2ccc(-c3cccc(-c4nc5cc(F)ccc5[nH]4)c3)cc2)cs1 | 94 | 29 | 86 |
| O=C(Nc1cccc(-c2cccc(-c3nc4cc(C(F)(F)F)ccc4[nH]3)c2)c1)c1csnn1 | 99 | 37 | 45 |
| Cl.N#Cc1ccc2c(c1)CCN(CCC1CCC(NC(=O)/C=C/c3cnc4ccccc4c3)CC1)CC2 (configuration not stated) | 87 | 21 | 22 |
| CC(Cc1ccc(CNC(=O)NCc2ccc(CC(C)NCCc3cccc(Cl)c3)cc2)cc1)NCCc1cccc(Cl)c1 (configuration not stated) | 100 | 44 | 100 |
| CN1CCN(c2ccnc3ccc(NC(=O)Nc4cccc5c(Br)cccc45)cc23)CC1.Cl | 100 | 96 | 7 |
| O=C(N/N=C/c1nc2ccccc2[nH]1)c1cccc([N+](=O)[O-])c1 | 99 | 82 | 0 |
| COc1cc2c(cc1OCCN1CCC(N3CCCCC3)CC1)N(C(=O)/C=C/c1ccccc1Cl)CC2 | 100 | 41 | 36 |
| Cc1cc(C)c2cc(CNCCCNc3nc4ccccc4[nH]3)[nH]c2c1 | 100 | 0 | 32 |
| O=C(/C=C/c1cccs1)NCC(NCCCNc1cc(=O)c2ccccc2[nH]1)c1cc(Br)cc(Br)c1 (configuration not stated) | 100 | 58 | 0 |
| N=C(N)NC(=O)Nc1cc(Br)c(Cl)c(Br)c1 | 100 | 83 | 0 |
| O=C1c2ccc([N+](=O)[O-])cc2C(=O)N1c1ccc2[nH]ncc2c1 | 87 | 0 | 11 |
| COc1cc2nc(N3CCC(CNCc4ccc(-c5ccc(C(F)(F)F)cc5)cc4)CC3)nc(N)c2cc1OC | 99 | 100 | 99 |
| COc1ccc2nccc([C@@H](O)CN3CCC(NC(=O)c4cc5cccnc5[nH]4)CC3)c2c1.Cl | 94 | 6 | 0 |
| O=C(N[C@H]1CCN(Cc2ccc(OCCCN3CCCCC3)cc2)C1)c1ccc(Oc2ccccc2)cc1 | 96 | 11 | 56 |
| CC(C)Cn1cc(C2CCN(CCN3CCC(CNC(=O)c4ccc(-c5ccc(C(F)(F)F)cc5)cc4)CC3)CC2)c2ccccc21 | 100 | 87 | 100 |
| O=C(Nc1nccs1)c1cn(-c2ccccc2)nc1-c1ccc(Cl)s1 | 96 | 18 | 9 |
| CN(C)CCN(C)Cc1ccc(-c2cccc(NC(=O)c3cccc(C#N)c3)c2)cc1.O=C(O)C(F)(F)F | 94 | 11 | 23 |

| Structure (SMILES) | Inhibition (Plasmodium falciparum [1]) [%] | Inhibition (Plasmodium falciparum [2]) [%] | Inhibition (HepG2) [%] |
| --- | --- | --- | --- |
| Cc1nnnn1-c1ccc(C(=O)N2CCC3(CC2)CN(Cc2ccc(Cl)c(Cl)c2)C(=O)O3)cc1 | 100 | 99 | 2 |
| Fc1cc(Cl)ccc1Nc1ccnc2cc(-c3ccc(CN4CCSCC4)o3)ccc12 | 100 | 99 | 17 |
| O=C(NC1CCCCC1)N(Cc1ccc(-c2cccc(CNCc3ccc4c(c3)OCO4)c2)cc1)C1CCN(Cc2ccccc2)CC1.O=C(O)C(F)(F)F | 100 | 72 | 23 |
| CCC(C)CN1CCCN(c2ccc(NC(=O)c3cccs3)cc2)CC1.O=C(O)C(F)(F)F (configuration not stated) | 91 | 95 | 4 |
| O=C(O)C(F)(F)F.O=c1ccc2ccc(F)c3c2n1CC3CN1CCC(NCc2ccc(-c3cccc(Cl)c3)nc2)CC1 (configuration not stated) | 96 | 33 | 16 |
| O=c1cc(NCCCCNCc2cccc(Br)c2)[nH]c2ccccc12 | 98 | 19 | 0 |
| O=[N+]([O-])c1ccc(N2CCCN(C(=S)Nc3ccc(F)cc3Br)CC2)nc1 | 100 | 99 | 4 |
| NCc1ccc(CNCc2ccc(-c3ccc(-c4nc5cc(C(F)(F)F)ccc5[nH]4)s3)cc2)cc1.O=C(O)C(F)(F)F | 95 | 92 | 34 |
| O=C(NCCc1ccccc1F)c1cc(Br)cc(N2CCN(c3ccncc3)CC2)c1.O=C(O)C(F)(F)F | 97 | 67 | 29 |
| COc1ccc(NC(=O)[C@H](Cc2ccccc2)Nc2cc(C)nc(NCCc3cccnc3)n2)cc1.O=C(O)C(F)(F)F | 98 | 5 | 11 |
| CCCC(C)n1ccc2c3c(N)nc(N)nc3ccc21 (configuration not stated) | 94 | 91 | 70 |
| Cc1ccc2[nH]c(-c3ccc(C=CC(=O)NC4CCN(Cc5ccccc5)CC4)cc3)nc2c1 | 100 | 92 | 9 |
| COC(=O)c1cccc(C#CCCOCCCCCCNC[C@H](O)c2cc(Cl)c(N)c(Cl)c2)c1 | 97 | 88 | 12 |
| CC(C)C[C@H](NC(=O)c1cc(-c2ccc(C(C)(C)C)cc2)no1)C(=O)O.CC(C)C[C@H](NC(=O)c1conc1-c1ccc(C(C)(C)C)cc1)C(=O)O | 95 | 6 | 3 |
| O=C(/C=C/c1ccc(Cl)c(Cl)c1)NCCCCCN1CCC(NC(=O)Nc2cc(Cl)nc(Cl)c2)CC1 | 100 | 2 | 4 |
| CN(Cc1cccc(O)c1)C1CCN(c2cc(NC(=O)c3ccc(F)cc3)ccn2)C1.O=C(O)C(F)(F)F (configuration not stated) | 91 | 6 | 5 |
| COc1cc(C(=O)N2CCC(CCN3CCC4(CC3)CN(S(C)(=O)=O)c3ccccc34)CC2Cc2ccc(Cl)c(Cl)c2)cc(OC)c1OC.Cl (configuration not stated) | 100 | 99 | 29 |
| Oc1ccc(CCNCc2ccc(OCc3ccccc3)c(OCc3ccccc3)c2)cc1 | 88 | 9 | 31 |
| CC(=O)Nc1ccc(CN(Cc2ccc(F)cc2)Cc2ccc3c(c2)OCO3)cc1 | 91 | 87 | 3 |
| COc1ccc(-c2ccccc2OCCCNc2nc(NCCc3ccc(O)cc3)nc(N3CCNCC3)n2)cc1.O=C(O)C(F)(F)F | 99 | 3 | 36 |

| Structure (SMILES) | Inhibition (Plasmodium falciparum [1]) [%] | Inhibition (Plasmodium falciparum [2]) [%] | Inhibition (HepG2) [%] |
| --- | --- | --- | --- |
| Cc1ccc(NC(=O)c2ccc(CN3CCCN(CC4CCCCC4)CC3)cc2)cc1F.O=C(O)C(F)(F)F | 92 | 61 | 51 |
| N#Cc1cncc(-c2nc3c(N4CCCC(N)C4)cccc3n2CCNCc2ccccc2)c1.O=C(O)C(F)(F)F (configuration not stated) | 100 | 1 | 8 |
| CS(=O)(=O)Nc1ccc2c(C3CCN(CCC4CCN(C(=O)/C=C/c5ccc(Cl)c(Cl)c5)CC4)CC3)c[nH]c2c1 | 99 | 63 | 35 |
| O=C(Nc1ccc(Cn2nc(Cl)c(N3CCCNCC3)cc2=O)cc1)c1ccc(-c2ccccc2)cc1.O=C(O)C(F)(F)F | 87 | 35 | 93 |
| CN(C)CCOc1ccc(NC(=O)NC(C)(C)c2nc(-c3ccc(Cl)c(O)c3)c(-c3ccncc3)[nH]2)cc1.Cl | 98 | 98 | 22 |
| Cc1nnsc1C(=O)Nc1cccc(-c2ccc(-c3nc4cc(F)ccc4[nH]3)cc2)c1 | 100 | 89 | 51 |
| CCCNC(=O)c1ccc(N2CCC(c3ccccc3C)CC2)nc1.O=C(O)C(F)(F)F | 86 | 80 | 6 |
| COc1ccc(Nc2nccc(N3CCC(NC(=O)Nc4cccc(C(C)=O)c4)C3)n2)cc1 (configuration not stated) | 98 | 79 | 29 |
| COc1cccc(CN2CCCN(Cc3cccc(NC(=O)c4ccc(Cl)c(Cl)c4)c3)CC2)c1.O=C(O)C(F)(F)F | 89 | 11 | 26 |
| Cc1noc(C)c1S(=O)(=O)N(C)Cc1ccc(-c2ccc(Cl)cc2)o1 | 100 | 100 | 10 |
| CCOc1cc(C)ccc1C1CCN(CCCCNC(=O)c2ccc(-c3ccc(Cl)cn3)cc2)CC1.Cl | 94 | 8 | 19 |
| COC(=O)Nc1cc(C(F)(F)F)ccc1N1CCC(CNS(=O)(=O)c2ccc(OC)cc2)CC1 | 99 | 95 | 13 |
| CCCCc1ccc(NC(=O)Nc2ccc3c(c2)CCNCC3)cc1.Cl | 95 | 43 | 16 |
| COc1ccc(Cl)cc1N1CCN(CCCNC(=O)c2ccc(-c3nc4cc5ccccc5cc4[nH]3)c(F)c2)CC1 | 99 | 62 | 12 |
| COc1ccc(CN(C)CCCOc2ccc(NC(=O)c3cccc4c(=O)c5cccc(C)c5[nH]c34)cc2)cc1OC | 96 | 62 | 3 |
| CN(C)c1ccc2c(c1)Sc1cc(N(C)C)ccc1N2C(=O)c1cccc(C(=O)O)c1 | 99 | 73 | 8 |
| CO/C(=C\C=C\c1cc2cc(Cl)c(Cl)cc2[nH]1)C(=O)NCCCN1CCN(c2cccc(CCO)c2)CC1 | 100 | 32 | 61 |
| CCc1cc(NCc2ccncc2)nc(Nc2ccc(F)cc2)n1 | 92 | 17 | 8 |
| Cc1cccc2nc(-c3ccc(-c4cccc(NC(=O)CCc5c[nH]cn5)c4)cc3)[nH]c12 | 100 | 14 | 13 |
